Assay outcomes (PubChem)
Hits are enriched below; roughly 10% of the tested compounds scored in any of these assays.
BAZ2B inh – qHTS Assay for Inhibitors of BAZ2B. AID 504333, 2011. Bromodomain adjacent to zinc finger domain protein 2B (Homo sapiens), Q9UIF8. 4.4% of 360,000 active. Potency, µM (top dose mostly 114 µM), without a hit: at the top dose activity change, negative = inhibition, actives largely listed as inhibitors. AlphaScreen BAZ2B-H3K14Ac peptide displacement; further: potency means the concentration at half of the fitted maximal effect; on the % scale 0 is the no-effect control and ±100 the full control effect; nearly all actives have a fitted effect of over 60% in size
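In this displacement format the biotinylated H3(5-23) peptide acetylated at Lys14 serves as ligand at 50 nM, with BAZ2B at 50 nM in PBS pH 7.4 containing 0.01% Tween-20. Donor and acceptor beads are 10 ug/mL final.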
Six1-Eya2 blk – qHTS Assay for Inhibitors of the Six1/Eya2 Interaction; 0.56% of 360,000 active; activity change, % (test concentration not listed); AID 651725, 2012; AlphaScreen GST-Six1/His-Eya2 binding, biochemical; hits give low values; in the data active means activity change below about -65%; inconclusive means mostly about -30% to -63%; further: on the % scale 0 is the no-effect control and ±100 the full control effect
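GST-Six1 + His-Eya2 (5X stock: 250/500 nM); Tris pH 8.0, 300 mM NaCl, 0.05% BSA, 0.02% Tween 20; GSH donor/Ni acceptor beads; 1 h 37 °C dark; AlphaScreen readout.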
HP1b binding inh – HTS for Inhibitors of HP1-beta Chromodomain Interactions with Methylated Histone Tails | 0.56% of 390,000 active | Potency, µM (highest dose often 114 µM), inactives show at the highest dose activity change, negative = inhibition, usual class: inhibitors | AID 540317, 2011 | Chromobox protein homolog 1 (Homo sapiens), P83916 | AlphaScreen HP1-beta / biotin-H3K9me3 peptide binding; further: potency means the concentration at half of the fitted maximal effect; nearly all actives have a fitted effect of over 70% in size
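Compound inhibition of the preformed complex between 50 nM HP1-beta and 50 nM biotinylated H3K9me3 peptide was read by AlphaScreen. Buffer was PBS pH 7.4 with 0.01% Tween-20. Incubations ran 30 min at room temperature, with 10 ug/mL donor/acceptor beads.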
G9a inh – qHTS Assay for Inhibitors of Histone Lysine Methyltransferase G9a | Histone-lysine N-methyltransferase EHMT2 (Homo sapiens), Q96KQ7 | G9a H3K9 monomethylation, AlphaScreen, 2 h | Potency, µM (doses to about 102 µM), for inactives: top-dose activity, negative = inhibition, usual class: inhibitors | 8.8% of 350,000 active | AID 504332, 2011; further: potency means the concentration at half of the fitted maximal effect; on the % scale 0 is the no-effect control and ±100 the full control effect; nearly all actives have a fitted effect of over 75% in size
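Using a bead-based AlphaScreen, monomethylated H3K9 product from 2 h room-temperature reactions (G9a 20 nM, peptide 500 nM, SAM 20 uM) was detected with 0.5 ug/mL rabbit anti-H3K9me1 antibody.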
CtBP-E1A inh – qHTS Assay for Inhibitors of the CtBP/E1A Interaction | AlphaScreen GST-E1A/His-CtBP binding, 1536-well; hits give low values | activity change, % (concentration not given with the values) | 0.49% of 340,000 active | AID 651724, 2012; in the data active means activity change below about -65%; inconclusive means mostly about -30% to -63%; further: on the % scale 0 is the no-effect control and ±100 the full control effect
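GST-E1A and His-tagged CtBP (125 nM each as 5X stock) were preincubated with pin-transferred compound for 2 h at 37 °C in the dark, then glutathione donor and nickel acceptor beads were added for 1 h before AlphaScreen reading.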
JMJD2A Tudor inh – qHTS Assay for Inhibitors of JMJD2A-Tudor Domain. Lysine-specific demethylase 4A (Homo sapiens), O75164. AlphaScreen JMJD2A-Tudor / H3K4me3 peptide binding. Potency, µM (top dose mostly 114 µM), inactives show at the highest dose activity change, negative = inhibition, usual class: inhibitors. 4.4% of 390,000 active. AID 504339, 2011; further: potency means the concentration at half of the fitted maximal effect; on the % scale 0 is the no-effect control and ±100 the full control effect; nearly all actives have a fitted effect of over 50% in size
* hit, by the source's call; [ ] = dose if it differs, or a comment. Unless noted, the call rests on the fitted dose curve; in most records, active means well fitted inhibition curve with a large enough effect; inconclusive means small, poorly fitted or top-dose-only effect; inactive means no such curve, though single readings can be large or run the other way.

Results for CCOc1ccc(OCC)c(NC(=O)CN2CCN(c3cccc(C)c3)CC2)c1 ?
BAZ2B inh: 40µM*; Six1-Eya2 blk: inconclusive; HP1b binding inh: 25µM*; G9a inh: 3.5µM*; CtBP-E1A inh: -18; JMJD2A Tudor inh: 7.9µM*

Results for O=C(O)c1ccc(N2C(=O)CC(N3CCN(c4ccc(Cl)cc4)CC3)C2=O)cc1 (stereo unspecified) ?
BAZ2B inh: inconclusive; Six1-Eya2 blk: 6; HP1b binding inh: 47%; G9a inh: 45µM*; CtBP-E1A inh: -3; JMJD2A Tudor inh: -17%

What do the screens show for `COc1cccc(Nc2nc3ccccc3nc2NS(=O)(=O)c2cccs2)c1`?
BAZ2B inh: -1%; Six1-Eya2 blk: 8; HP1b binding inh: 33%; G9a inh: 2%[12.7 µM]; CtBP-E1A inh: -7; JMJD2A Tudor inh: 89µM*

Results for CC(C)c1nnc2n1N=C(c1ccc(Cl)cc1)CS2 ?
BAZ2B inh: -2%; Six1-Eya2 blk: -3; HP1b binding inh: 20%; CtBP-E1A inh: -5; JMJD2A Tudor inh: -19%

What do the screens show for `CCCCN(C(=O)c1cc2ccccc2o1)c1c(N)n(CC(C)C)c(=O)[nH]c1=O`?
BAZ2B inh: 6%; Six1-Eya2 blk: -2; HP1b binding inh: 36%; G9a inh: 7%[59 µM]; CtBP-E1A inh: -4; JMJD2A Tudor inh: -9%

What do the screens show for `Cc1ccc(S(=O)(=O)N2CCOCC2)cc1C(=O)NCC1CCCO1` (stereo unspecified)?
BAZ2B inh: -7%; Six1-Eya2 blk: 11; HP1b binding inh: 5%; CtBP-E1A inh: -1; JMJD2A Tudor inh: -5%

What do the screens show for `Cc1cccc(-c2nc(SCC(=O)NCc3ccco3)c3c(=O)n(C)c(=O)n(C)c3n2)c1`?
BAZ2B inh: 1%; HP1b binding inh: 30%[57 µM]; G9a inh: -34%[59 µM]; JMJD2A Tudor inh: 5%

How did C=CCn1c(-c2cc3c(s2)CCC(CC)C3)n[nH]c1=S (stereo unspecified) do in these assays?
BAZ2B inh: -29%; Six1-Eya2 blk: -4; HP1b binding inh: -15%; G9a inh: 11µM*; CtBP-E1A inh: -3; JMJD2A Tudor inh: inconclusive

How did Cc1ccc(C)c(C(=O)NC(C)c2ccc(-n3ccnc3)cc2)c1 (stereo unspecified) do in these assays?
BAZ2B inh: -32%; Six1-Eya2 blk: 2; HP1b binding inh: 17%; G9a inh: 45%; CtBP-E1A inh: 12; JMJD2A Tudor inh: -12%

What do the screens show for `CCNCc1cc(Cl)c(OCc2ccccc2)c(OCC)c1`?
BAZ2B inh: -30%; Six1-Eya2 blk: -2; HP1b binding inh: 35%; G9a inh: -43%; CtBP-E1A inh: -16; JMJD2A Tudor inh: -6%

How did CCOC(=O)c1c(S(=O)(=O)NCC(=O)Nc2ccc(C)c(N(C)C)c2)c(C)n(C)c1C do in these assays?
BAZ2B inh: inconclusive; HP1b binding inh: -13%; G9a inh: 14%[59 µM]; JMJD2A Tudor inh: inconclusive

How did O=C(OCc1ccc(Br)cc1)c1ccncc1 do in these assays?
BAZ2B inh: 8%; Six1-Eya2 blk: 17; HP1b binding inh: 77%; JMJD2A Tudor inh: 3%

Results for Cc1ccc(/C=N/n2c(-c3ccco3)n[nH]c2=S)cc1 ?
BAZ2B inh: inconclusive; Six1-Eya2 blk: -24; HP1b binding inh: 56µM*; G9a inh: 0.63µM*; CtBP-E1A inh: -14; JMJD2A Tudor inh: 10µM*

How did CCCCCCCCCCCC(=O)NC(Cc1ccc(OC)c([N+](=O)[O-])c1)C(=O)O (stereo unspecified) do in these assays?
BAZ2B inh: -26%; Six1-Eya2 blk: -5; HP1b binding inh: 9%; G9a inh: 28µM*; CtBP-E1A inh: 6; JMJD2A Tudor inh: -23%

What do the screens show for `N#Cc1nc(Cc2ccccc2)oc1N1CCN(c2ccccc2)CC1`?
BAZ2B inh: 10µM*; Six1-Eya2 blk: inconclusive; HP1b binding inh: 14µM*; G9a inh: inconclusive; CtBP-E1A inh: 9; JMJD2A Tudor inh: 28µM*

What do the screens show for `CCOC(=O)Nc1ccc2c(c1)Sc1ccccc1N2C(=O)CCN1CCOCC1`?
BAZ2B inh: -25%; Six1-Eya2 blk: -4; HP1b binding inh: 13%; G9a inh: inconclusive; CtBP-E1A inh: 0; JMJD2A Tudor inh: -12%

What do the screens show for `N=c1c2c(-c3ccccc3)c(-c3ccccc3)n(Cc3ccco3)c2ncn1Cc1ccccc1`?
BAZ2B inh: 45µM*; Six1-Eya2 blk: -1; HP1b binding inh: 14%; G9a inh: -9%[12.7 µM]; CtBP-E1A inh: -3; JMJD2A Tudor inh: -18%

How did COC(=O)c1cc(=O)n(Cc2cccs2)c(=Nc2ccc(F)cc2)s1 do in these assays?
BAZ2B inh: inconclusive; Six1-Eya2 blk: 1; HP1b binding inh: -16%; CtBP-E1A inh: 1; JMJD2A Tudor inh: -26%

What do the screens show for `Cc1oc2ncn(C)c(=O)c2c1C(=O)N1CCN(c2cccc(C(F)(F)F)c2)CC1`?
BAZ2B inh: 0%[57.1 µM]; HP1b binding inh: 34%; G9a inh: 4%[59 µM]; JMJD2A Tudor inh: -19%

What do the screens show for `Nc1ccc(SCc2cccnc2)cc1`?
BAZ2B inh: 21%; Six1-Eya2 blk: 8; HP1b binding inh: -2%; G9a inh: 45µM*; CtBP-E1A inh: 3; JMJD2A Tudor inh: -18%

How did Cc1oc2ncn(CC(C)C)c(=O)c2c1C(=O)NCc1cccc(Cl)c1 do in these assays?
BAZ2B inh: 11%[57.1 µM]; HP1b binding inh: 36%; G9a inh: -1%[59 µM]; JMJD2A Tudor inh: 13%

How did O=C(NCSc1ccnc(SCNC(=O)c2ccccc2)n1)c1ccccc1 do in these assays?
BAZ2B inh: -9%; Six1-Eya2 blk: -1; HP1b binding inh: 29%; G9a inh: 4µM*; CtBP-E1A inh: 6; JMJD2A Tudor inh: -30%
